Reference: PubChem BioAssay (NCI)
Compounds without any hit were thinned out: in the full panel of roughly 79,000, 15% have a hit. Active and inactive are the calls of the source. Cut-off read from the data, not from the text of the source: active = growth inhibition above about 70%; inactive = the rest.

Tests used:
[1] = NCI Yeast Anticancer Drug Screen. Data for the rad52 strain (AID 147);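 note: 0% = growth of vehicle-treated control cultures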; conditions: S. cerevisiae rad52 mutant growth inhibition, hits give high values
Outline: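 Vehicle-treated cultures served as the reference for growth inhibition of compound-exposed yeast bearing a DNA repair mutation.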

[2] = NCI Yeast Anticancer Drug Screen. Data for the wt1 strain (AID 149);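 note: 0% = growth of vehicle-treated wt1 cultures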; conditions: S. cerevisiae wt1 strain (SPY 50644) growth inhibition, hits give high values
Outline: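 Using yeast strain wt1, compound-induced growth inhibition was determined against vehicle-treated cultures.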

[3] = NCI Yeast Anticancer Drug Screen. Data for the rad50EPP+ strain (AID 151);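 note: 0% = growth of vehicle-treated control cultures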; conditions: S. cerevisiae rad50 mutant strain, hits give high values
Outline: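 In this screen, rad50EPP+ yeast were exposed to compounds. Growth inhibition was scored against vehicle-treated controls.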

[4] = NCI Yeast Anticancer Drug Screen. Data for the mgt1 strain (AID 153); conditions: S. cerevisiae mgt1 mutant growth inhibition, hits give high values
Outline: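 mgt1 strain exposed; growth vs vehicle control recorded as inhibition.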

[5] = NCI Yeast Anticancer Drug Screen. Data for the rad50 strain (AID 155);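 note: 0% = growth of vehicle-only cultures of the same strain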; conditions: S. cerevisiae rad50 strain growth inhibition, hits give high values
Outline: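 Relative growth inhibition (compound vs vehicle) was measured in yeast with a defined repair-gene alteration.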

[6] = NCI Yeast Anticancer Drug Screen. Data for the mec2-1 strain (AID 157); conditions: S. cerevisiae mec2-1 strain, hits give high values
Outline: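 Vehicle-treated cultures served as reference for growth inhibition of compound-exposed mec2-1 yeast.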

[7] = NCI Yeast Anticancer Drug Screen. Data for the rad14 strain (AID 159);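 note: 0% = growth of vehicle-treated control cultures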; conditions: S. cerevisiae rad14 strain growth inhibition, hits give high values
Outline: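 Screen for anticancer potential: a yeast strain altered in DNA damage repair is grown with compound, and reduced growth is quantified against vehicle controls.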

[8] = NCI Yeast Anticancer Drug Screen. Data for the sgs1 mgt1 strain (AID 161);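 note: 0% = growth of cultures given vehicle only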; conditions: S. cerevisiae sgs1 mgt1 strain, hits give high values
Outline: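 Genetically altered yeast, compound exposure, growth inhibition relative to vehicle.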

[9] = NCI Yeast Anticancer Drug Screen. Data for the CLN2oe strain (AID 163);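 note: 0% = growth of vehicle-only control cultures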; conditions: S. cerevisiae CLN2oe strain, hits give high values
Outline: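 Inhibition relative to vehicle-treated yeast is reported. Cells: strain with genetic alteration in cell-cycle control, grown with compound.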

[10] = NCI Yeast Anticancer Drug Screen. Data for the cln2 rad14 strain (AID 165);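 note: 0% = growth equal to vehicle treated cultures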; conditions: S. cerevisiae cln2 rad14 strain, hits give high values
Outline: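 Each compound was tested on cln2 rad14 yeast. Inhibition of growth was calculated against vehicle-exposed controls.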

[11] = NCI Yeast Anticancer Drug Screen. Data for the bub3 strain (AID 167); conditions: S. cerevisiae bub3 mutant strain, hits give high values
Outline: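 Screening used yeast with an engineered genetic alteration affecting cell cycle control. Compound-exposed cultures were compared with vehicle cultures, and reduced growth was taken as inhibition.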

[12] = NCI Yeast Anticancer Drug Screen. Data for the wt2 strain (AID 169);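 note: 0% = growth of vehicle-treated yeast cultures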; conditions: S. cerevisiae wt2 strain growth inhibition, hits give high values
Outline: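 Inhibition of yeast growth was determined after compound treatment, normalised to controls receiving only vehicle.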

[13] = NCI Yeast Anticancer Drug Screen. Data for the mlh1 strain (AID 171);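 note: 0% = growth of vehicle-treated control cultures of the same strain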; conditions: S. cerevisiae mlh1 strain growth inhibition, hits give high values
Outline: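 Vehicle-normalised growth inhibition of a repair- or checkpoint-altered yeast strain following compound treatment.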

[14] = NCI Yeast Anticancer Drug Screen. Data for the sgs1 strain (AID 173);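 note: 0% = growth of vehicle-only control cultures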; conditions: S. cerevisiae sgs1 mutant, hits give high values
Outline: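 Screen format: yeast with repair or checkpoint alterations, compound exposure, growth read relative to vehicle.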

[15] = NCI Yeast Anticancer Drug Screen. Data for the mlh1 rad18 strain (AID 175); conditions: S. cerevisiae mlh1 rad18 strain growth inhibition, hits give high values
Outline: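 Vehicle-treated cultures served as the reference for growth inhibition in a yeast strain carrying DNA damage repair alterations exposed to each compound.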

[16] = NCI Yeast Anticancer Drug Screen. Data for the rad18 strain (AID 177); conditions: S. cerevisiae rad18 mutant growth inhibition, hits give high values
Outline: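 Test articles were incubated with altered yeast defective in DNA damage repair. Results are given as inhibition of growth versus vehicle.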

[17] = at 5.0 µM (retest, dose inferred, filed as 0.5)
[18] = at 50.0 µM (retest, dose inferred, filed as 5.0)

Measured: growth inhibition

CC1CC(C)(C)CC(OCCN2CCCCC2)(c2ccccc2)C1 (stereo unspecified)
active: [1]; at 100.0 µM 84% | [4]; at 100.0 µM 83% | [5]; [18] 89% | [5]; at 50.0 µM 87.8% | [5]; at 100.0 µM 82% | [7]; at 100.0 µM 99% | [8]; [18] 79% | [8]; at 50.0 µM 83.5% | [9]; at 100.0 µM 87% | [11]; [18] 74% | [11]; at 50.0 µM 78.8% | [11]; at 100.0 µM 75% | [12]; at 100.0 µM 80% | [13]; at 100.0 µM 87% | [14]; at 100.0 µM 95% | [15]; [18] 79% | [15]; at 50.0 µM 84.8% | [16]; at 100.0 µM 91%
inactive: [1]; at 1.2 µM -1% | [1]; at 3.7 µM 8% | [1]; at 11.0 µM 15% | [1]; at 33.0 µM 25% | [2]; at 1.2 µM 2% | [2]; at 3.7 µM 5% | [2]; at 11.0 µM 12% | [2]; at 33.0 µM 14% | [2]; at 100.0 µM 32% | [3]; at 1.2 µM -5% | [3]; at 3.7 µM 1% | [3]; at 11.0 µM -3% | [3]; at 33.0 µM -3% | [3]; at 100.0 µM -2% | [4]; at 1.2 µM 0% | [4]; at 3.7 µM 2% | [4]; at 11.0 µM 10% | [4]; at 33.0 µM 32% | [5]; at 1.2 µM 3% | [5]; at 3.7 µM 8% | [5]; [17] 28% | [5]; at 11.0 µM 19% | [5]; at 33.0 µM 25% | [6]; at 1.2 µM 0% | [6]; at 3.7 µM 3% | [6]; [17] 4% | [6]; at 11.0 µM 10% | [6]; at 33.0 µM 11% | [6]; [18] 10% | [6]; at 50.0 µM 36.3% | [6]; at 100.0 µM 54% | [7]; at 1.2 µM 7% | [7]; at 3.7 µM 21% | [7]; at 11.0 µM 37% | [7]; at 33.0 µM 62% | [8]; [17] 4% | [9]; at 1.2 µM 2% | [9]; at 3.7 µM 7% | [9]; at 11.0 µM 20% | [9]; at 33.0 µM 50% | [10]; [17] -1% | [10]; [18] 26% | [10]; at 50.0 µM 52.2% | [11]; at 1.2 µM -3% | [11]; at 3.7 µM 4% | [11]; [17] -16% | [11]; at 11.0 µM 17% | [11]; at 33.0 µM 52% | [12]; at 1.2 µM 0% | [12]; at 3.7 µM 5% | [12]; at 11.0 µM 21% | [12]; at 33.0 µM 32% | [13]; at 1.2 µM 1% | [13]; at 3.7 µM 5% | [13]; at 11.0 µM 17% | [13]; at 33.0 µM 15% | [14]; at 1.2 µM 3% | [14]; at 3.7 µM 12% | [14]; at 11.0 µM 40% | [14]; at 33.0 µM 63% | [15]; [17] 7% | [16]; at 1.2 µM -3% | [16]; at 3.7 µM 11% | [16]; at 11.0 µM 30% | [16]; at 33.0 µM 55%

CCOC(=O)c1cc([N+](=O)[O-])c(Sc2ncnc3nc[nH]c23)c([N+](=O)[O-])c1
inactive: [1]; at 1.2 µM 0% | [1]; at 3.7 µM 0% | [1]; at 11.0 µM 34% | [2]; at 1.2 µM -22% | [2]; at 3.7 µM -26% | [2]; at 11.0 µM -6% | [2]; at 33.0 µM 62% | [3]; at 1.2 µM -8% | [3]; at 3.7 µM -8% | [3]; at 11.0 µM -5% | [3]; at 33.0 µM 6% | [3]; at 100.0 µM 22% | [4]; at 1.2 µM -20% | [4]; at 3.7 µM -29% | [4]; at 11.0 µM 16% | [5]; at 1.2 µM -40% | [5]; at 3.7 µM -18% | [5]; [17] 31% | [5]; at 11.0 µM 11% | [5]; [18] 63% | [5]; at 50.0 µM 17.4% | [6]; at 1.2 µM -22% | [6]; at 3.7 µM -13% | [6]; [17] 29% | [6]; at 11.0 µM 38% | [6]; at 50.0 µM 58% | [7]; at 1.2 µM -34% | [7]; at 3.7 µM -23% | [7]; at 11.0 µM -3% | [8]; [17] 6% | [8]; [18] -13% | [8]; at 50.0 µM 56% | [9]; at 1.2 µM -18% | [9]; at 3.7 µM -2% | [9]; at 11.0 µM 29% | [9]; at 33.0 µM 49% | [10]; [17] -5% | [10]; [18] -64% | [10]; at 50.0 µM 60.3% | [11]; at 1.2 µM -19% | [11]; at 3.7 µM -7% | [11]; [17] 7% | [11]; at 11.0 µM 43% | [11]; [18] 34% | [11]; at 50.0 µM 33.1% | [12]; at 1.2 µM -31% | [12]; at 3.7 µM -25% | [12]; at 11.0 µM 2% | [12]; at 33.0 µM 46% | [13]; at 1.2 µM -28% | [13]; at 3.7 µM -23% | [13]; at 11.0 µM 50% | [14]; at 1.2 µM 13% | [14]; at 3.7 µM 13% | [14]; at 11.0 µM 41% | [15]; [17] 55% | [16]; at 1.2 µM -17% | [16]; at 3.7 µM 9% | [16]; at 11.0 µM 55%
active: [1]; at 33.0 µM 79% | [1]; at 100.0 µM 90% | [2]; at 100.0 µM 92% | [4]; at 33.0 µM 81% | [4]; at 100.0 µM 89% | [5]; at 33.0 µM 75% | [5]; at 100.0 µM 89% | [6]; at 33.0 µM 89% | [6]; [18] 75% | [6]; at 100.0 µM 91% | [7]; at 33.0 µM 72% | [7]; at 100.0 µM 87% | [9]; at 100.0 µM 83% | [11]; at 33.0 µM 88% | [11]; at 100.0 µM 88% | [12]; at 100.0 µM 85% | [13]; at 33.0 µM 90% | [13]; at 100.0 µM 90% | [14]; at 33.0 µM 71% | [14]; at 100.0 µM 87% | [15]; [18] 89% | [15]; at 50.0 µM 86.2% | [16]; at 33.0 µM 82% | [16]; at 100.0 µM 84%
